High-throughput results deposited in PubChem by National Center for Advancing Translational Sciences (NCATS).
AMA1-RON2 inh = qHTS for Inhibitors of AMA1-RON; Towards Development of Antimalarial Drug Lead: Primary Screen | Plasmodium falciparum AMA1 (3D7) - RON2 peptide interaction | AlphaScreen AMA1-biotinylated RON2 peptide binding | Potency, µM (titrated, usually from 58.2 µM), inactives show at the top dose activity change, negative = inhibition, actives largely listed as inhibitors | 360,000 tested, 0.2% active | AID 720542, 2013;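 also: 0% = vehicle wells and -100% = peptide control; nearly all actives have a fitted effect of over 45% in size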
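AMA1 (3D7) with his tag at 25 nM final met compounds first, then biotinylated RON2 peptide at 25 nM; detection used donor plus acceptor beads, 10 µg/mL apiece, read by AlphaScreen after 30 min at room temperature.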
VACV Venus inh = qHTS for Stage-Specific Inhibitors of Vaccinia Orthopoxvirus: Venus Reporter Primary qHTS | Vaccinia virus Venus reporter expression, fluorescence | Potency, µM (series often up to 36.5 µM), for the others: top-dose activity change, negative = inhibition, usual class: inhibitors | 330,000 tested, 0.46% active | AID 720580, 2013; calls by dose curve; tested in A549 cells; also: % is scaled to controls: 0 for no effect and ±100 for the full control effect; nearly all actives have a fitted effect of over 30% in size
SARS PLpro yeast = qHTS of Yeast-based Assay for SARS-CoV PLP | S. cerevisiae expressing SARS-CoV PLpro, growth rescue | Potency, µM (highest dose often 32.9 µM), for inactives: at the top dose activity, positive = growth rescue, hits mostly activators | 330,000 tested, 0.19% active; calls by dose curve; also: 0% is about no effect; nearly all actives have a fitted effect of over 55% in size
AmpC inh detg = qHTS Inhibitors of AmpC Beta-Lactamase (assay with detergent); 370,000 tested, 0.041% active; P00811; Potency, µM (titrated, usually from 114 µM), for the others: at the highest dose activity change, negative = inhibition, most hits filed as inhibitors; AmpC hydrolysis of nitrocefin, absorbance 480 nm, 0.01% Triton;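 also: 0% = no-compound wells and -100% = no-enzyme wells; nearly all actives have a fitted effect of over 25% in size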
Target sequence (P00811 whole entry, looked up): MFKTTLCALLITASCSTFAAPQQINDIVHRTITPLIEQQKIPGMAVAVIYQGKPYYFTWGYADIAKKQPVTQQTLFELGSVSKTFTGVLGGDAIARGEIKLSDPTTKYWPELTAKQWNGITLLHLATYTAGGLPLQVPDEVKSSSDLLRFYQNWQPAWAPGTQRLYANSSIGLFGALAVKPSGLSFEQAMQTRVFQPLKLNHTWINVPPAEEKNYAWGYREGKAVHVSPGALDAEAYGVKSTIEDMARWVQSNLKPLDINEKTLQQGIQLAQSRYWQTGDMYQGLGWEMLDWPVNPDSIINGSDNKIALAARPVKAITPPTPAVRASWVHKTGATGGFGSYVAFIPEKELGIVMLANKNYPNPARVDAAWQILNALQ
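20 mM phosphate pH 7.0 + 0.01% (detergent screen) or 0.0001% Triton X-100; 5.3 nM AmpC reagent; cpd preinc 15 min RT; nitrocefin (800 uM stock) to start; A480 q20 s × 4 min; Activity was normalised to no-enzyme and no-compound control wells.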
AmpC inh no detg = qHTS Inhibitors of AmpC Beta-Lactamase (assay without detergent). P00811. AmpC nitrocefin hydrolysis, absorbance 480 nm, 0.0001% Triton. Potency, µM (highest dose often 57.1 µM), for inactives: top-dose activity change, negative = inhibition, hits mostly inhibitors. 330,000 tested, 0.52% active. AID 485341, 2010;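 also: plate controls were no compound for no effect and no enzyme for full effect; nearly all actives have a fitted effect of over 20% in size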
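AmpC (5.3 nM in the dispensed reagent) in 20 mM phosphate pH 7.0 with 0.01% (detergent screen) or 0.0001% Triton X-100 was preincubated with compounds for 15 min at room temperature. Nitrocefin was then added from an 800 uM solution, and hydrolysis was followed at 480 nm.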
VACV mCherry inh = qHTS for Stage-Specific Inhibitors of Vaccinia Orthopoxvirus: mCherry Reporter Primary qHTS | Vaccinia virus mCherry reporter infection, fluorescence | Potency, µM (doses to about 36.5 µM), inactives show at the highest dose activity change, negative = inhibition, actives largely listed as inhibitors | 310,000 tested, 0.63% active | AID 720579, 2013; calls by dose curve; tested in A549 cells; also: % is scaled to controls: 0 for no effect and ±100 for the full control effect; nearly all actives have a fitted effect of over 35% in size
The depositor's hits bear a star; i = inactive; ? = inconclusive; . = no result shown; [ ] = remark or other dose. In the library only some 1.4% were active in any assay of this set; here they are far more common. Unless noted, calls follow the shape of the dose curve; as a rule, active = well fitted curve in the direction sought with a large enough effect; inconclusive = small, poorly fitted or top-dose-only effect, or another doubt; inactive = no such curve, though single readings can be large; an effect the other way counts as inactive or inconclusive. Potency is read from the fitted curve at half-maximal effect.

SMILES	AMA1-RON2 inh	VACV Venus inh	SARS PLpro yeast	AmpC inh detg	AmpC inh no detg	VACV mCherry inh
N#Cc1c(NC(=O)CSc2ncnc3sccc23)oc(-c2ccco2)c1-c1ccco1	5.1%	-3.3%	-0.1%	-8.4%	1.78µM*	-17.4%
COc1ccccc1-c1ccnc(-n2ncc(C(=O)N(C)C(C)c3nc(C)cs3)c2C2CC2)n1 (stereo not drawn)	.	-6.7%	.	.	.	-12.4%
O=c1[nH]c(=O)n(CCC2=CCCCC2)c(O)c1/C=N/Nc1ccccc1	-2.2%[2.32 µM]	-22.0%	-2.4%	-1.0%	-9.7%	-7.1%
CC(C)C[C@@H](CO)N(Cc1ccccc1)S(=O)(=O)N(Cc1ccccc1)[C@H](CO)CC(C)C	-1.8%	?	-15.6%	-8.2%	0.8%	-26.9%
Cc1cc(C(C)(C)C)cc(C)c1CCNC(=O)c1ccc[n+]([O-])c1	?	25.3%	-0.9%	0.9%	94.4%	10µM*
COc1cc2c(NC3CCN(C)CC3)nc(N3CCCCC3)nc2cc1OCCOCCN(C)C	.	12.6µM*	.	.	.	10µM*
C[C@H](NC(=O)c1[nH]cnc1C(=O)Nc1ccccc1)c1ccccc1	128.7%	?	-0.4%	0.4%	-9.3%	?
CN1C2CCC1/C(=C/c1ccccn1)C(=O)/C2=C\c1ccccn1	2.5%	6.31µM*	-81.4%	?	-12.3%	2.51µM*
COc1ccc(/C=C2\SC(=O)N(CC(=O)NNC(=O)c3ccccc3O)C2=O)cc1	12.2%	-4.4%	7.2%	-5.1%	11.2µM*	-9.9%
COc1cccc2c(=O)n(CC(=O)Nc3ccc(F)cc3F)ccc12	-0.3%	-12.1%	3.1%	?	25.1µM*	-11.5%
NC(N)=NN=C(c1ccc(F)cc1)c1ccc(C(F)(F)F)cc1	23.3%	12.6µM*	.	.	.	?
O=C(Nc1cccc(-n2cccn2)c1)C1CCCN(Cc2cc3ccccc3[nH]2)C1 (stereo not drawn)	-7.2%	-28.0%	-3.5%	?	-12.1%	12.6µM*
Cc1ccc(NC(=O)CN2C(=O)CC(c3ccco3)Sc3ccccc32)cc1Cl (stereo not drawn)	.	-9.1%	.	18.3%	.	-3.3%
Cc1cc(C)cc(CC(Cc2nc3ccccc3[nH]2)c2nc3ccccc3[nH]2)c1 (stereo not drawn)	13.7%	14.1µM*	8.4%	?	-14.9%	-14.4%[1.46 µM]
COc1ccc(OC)c2sc(NC(=O)c3ccc(S(=O)(=O)N4CCOCC4)cc3)nc12	-4.3%	-13.5%	7.2%	?	7.08µM*	-13.6%
O=[N+]([O-])c1cc([N+](=O)[O-])c(Oc2cccnc2Br)cc1NN1CCCCC1	?	?	0.6%	-12.4%	-20.9%	12.6µM*
COc1cccc2c(=O)n(CC(=O)Nc3ccccc3)ccc12	-4.4%	-18.3%	2.2%	-10.9%	50.1µM*	i
Cc1ccc(OCc2nnc(SCc3cc(=O)[nH]c4ccccc34)n2-c2ccccc2)cc1	-17.4%	10µM*	6.8%	-10.4%	-5.3%	?
CN(C)CCNC(=O)c1cccc2ccc(-c3ccc(-c4ccccc4)cc3)nc12	-27.4%	12.6µM*	.	.	.	?
O=C(CN1C(=O)c2ccccc2C1=O)NCC1Cc2cccc(-c3ncccn3)c2O1 (stereo not drawn)	.	-12.9%	.	.	.	-15.3%
CC1CCc2nn(CC(=O)NCCCN3CCOCC3)cc2C1 (stereo not drawn)	-5.7%	-10.2%	0.0%	?	?	-6.0%
CN(C)C1C(=O)C(C(N)=O)=C(O)C2(O)C(=O)C3=C(O)c4c(O)cccc4C(C)(O)C3CC12 (stereo not drawn)	-25.5%	-14.7%	5.5%	?	-45.3%	-5.6%
COC(=O)CC(NC1CCN(c2nc(C)c3cc4c(cc3n2)CCC4)CC1)C(=O)OC (stereo not drawn)	.	4.2%	.	.	.	-10.0%
O=C(c1ccco1)N1CCN=C1SCc1ccc(F)cc1	24.8%	3.5%	0.3%	?	8.91µM*	i
Cc1ccc(C)c(CN2C[C@H](Sc3ccccn3)C[C@H]2C(=O)Nc2ccc3sc(C)nc3c2)c1	.	0.5%	.	.	.	i
SMILES	AMA1-RON2 inh	VACV Venus inh	SARS PLpro yeast	AmpC inh detg	AmpC inh no detg	VACV mCherry inh
Cc1cccc(N=C2NN=C(c3ccccc3F)CS2)c1C	-13.1%	-0.5%	3.7%	-0.1%	12.6µM*	?
CN(c1ccc(/C=C/c2ccccc2)cc1)P1(=O)NCCCO1 (stereo not drawn)	.	6.0%	.	.	.	43.7%
C=C1C=C(C(F)F)n2ncc(C(=O)Nc3ccc(Br)cc3C(F)(F)F)c2N1	.	-11.9%	.	.	.	-13.6%
CCN(CC)c1ccc(/C=C/c2ccc3ccccc3n2)cc1	.	i	.	.	.	i
CCN1CCCc2cc(CN(CCN3CCOCC3)C(=S)Nc3cccc(C)c3)ccc21	14.1µM*	-12.2%	4.9%	-3.0%	122.0%	?
COc1cccc(CNc2nc(Cl)nc3nc[nH]c23)c1	.	-20.5%	.	.	.	-19.4%
O=C(Nc1ccc(OC(F)F)c(Cl)c1)Nc1ccc2c(c1)OCO2	2.0%	.	-11.0%	?	-46.0%	.
Cc1ncc(CO)c(/C=N/NC(=O)c2cc(Br)ccc2O)c1O	3.98µM*	.	?	-11.5%	-26.9%	.
Cc1ccc(C(=O)NCCc2nnc3n2CCN(Cc2cc(C)cc(C)c2)CC3)cc1	.	-10.0%	.	.	.	-14.1%
O=C(O)c1ccc2c(c1)C1C(Cl)C(Sc3ccccc3[N+](=O)[O-])CC1C(c1cccc([N+](=O)[O-])c1)N2 (stereo not drawn)	-29.1%	-6.3%	0.0%	-14.1%	17.8µM*	-5.1%
Cc1ccc(N=Nc2cc(C)ccc2N)cc1	31.6µM*	-9.3%	0.0%	-6.1%	-42.9%	i
Cn1c2ccccc2c2cc(C(=O)N3CCOc4ccc(C(C)(O)CCn5cccn5)cc4C3)ccc21 (stereo not drawn)	.	-13.3%	.	.	.	-12.6%
CCOc1cc(CNCCO)cc(Br)c1OCc1ccc(Cl)cc1Cl	-9.9%	12.6µM*	-5.7%	7.9%	83.5%	.
COc1ccc(-n2c(CNC(=O)c3c(-c4ccccc4)noc3C)nnc2SC)cc1	.	-9.2%	.	.	.	i
CCCCn1nc2cc(C(=O)NCc3cc(C(F)(F)F)cc(C(F)(F)F)c3)ccc2c1OC	-2.8%	-17.8%	2.7%	1.3%	5.62µM*	i
COc1cccc(CNC(=O)c2c(OC)cc(=O)n3c2CCN(C(=O)c2ccc(C)nc2)CC3)c1	.	0.0%	.	.	.	i
